Source: ChEMBL document CHEMBL1961873, “Compounds: GSK PKIS; Assays: Nanosyn kinase panel” (2012)

Experiments:
[1] = target: Serine/threonine-protein kinase pim-2 (Homo sapiens) (UniProt Q9P1W9); conditions: at 1 µM;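 further: each value is a mean of the inhibition measurements against the kinase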
[2] = target: Serine/threonine-protein kinase pim-3 (Homo sapiens) (UniProt Q86V86); conditions: at 0.1 µM
[3] = target: Serine/threonine-protein kinase pim-3 (Homo sapiens) (UniProt Q86V86); conditions: at 1 µM
[4] = target: T1, MAP kinase-activated protein kinase 5 (Homo sapiens) (UniProt Q8IW41); conditions: at 0.1 µM
T1 sequence (whole entry): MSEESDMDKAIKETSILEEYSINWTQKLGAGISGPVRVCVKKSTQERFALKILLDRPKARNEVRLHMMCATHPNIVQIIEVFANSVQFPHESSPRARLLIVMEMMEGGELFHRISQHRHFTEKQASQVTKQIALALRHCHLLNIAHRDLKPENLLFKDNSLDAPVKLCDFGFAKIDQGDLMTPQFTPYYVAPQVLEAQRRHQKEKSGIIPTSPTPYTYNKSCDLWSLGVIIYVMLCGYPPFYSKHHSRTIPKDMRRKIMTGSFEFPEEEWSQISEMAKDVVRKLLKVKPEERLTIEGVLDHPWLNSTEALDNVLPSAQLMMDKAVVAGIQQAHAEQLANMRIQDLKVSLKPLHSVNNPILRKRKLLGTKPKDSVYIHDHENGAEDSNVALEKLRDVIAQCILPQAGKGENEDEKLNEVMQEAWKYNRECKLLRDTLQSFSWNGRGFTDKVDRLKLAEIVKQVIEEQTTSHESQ

[5] = target: T1, MAP kinase-activated protein kinase 5 (Homo sapiens); conditions: at 1 µM
[6] = target: Serine/threonine-protein kinase SIK1 (Homo sapiens) (UniProt P57059); conditions: at 0.1 µM
[7] = target: Serine/threonine-protein kinase SIK1 (Homo sapiens) (UniProt P57059); conditions: at 1 µM
[8] = target: Serine/threonine-protein kinase SIK2 (Homo sapiens) (UniProt Q9H0K1); conditions: at 0.1 µM
[9] = target: Serine/threonine-protein kinase SIK2 (Homo sapiens) (UniProt Q9H0K1); conditions: at 1 µM
[10] = target: T2, Serine/threonine-protein kinase TBK1 (Homo sapiens) (UniProt Q9UHD2); conditions: at 0.1 µM
T2 sequence (whole entry): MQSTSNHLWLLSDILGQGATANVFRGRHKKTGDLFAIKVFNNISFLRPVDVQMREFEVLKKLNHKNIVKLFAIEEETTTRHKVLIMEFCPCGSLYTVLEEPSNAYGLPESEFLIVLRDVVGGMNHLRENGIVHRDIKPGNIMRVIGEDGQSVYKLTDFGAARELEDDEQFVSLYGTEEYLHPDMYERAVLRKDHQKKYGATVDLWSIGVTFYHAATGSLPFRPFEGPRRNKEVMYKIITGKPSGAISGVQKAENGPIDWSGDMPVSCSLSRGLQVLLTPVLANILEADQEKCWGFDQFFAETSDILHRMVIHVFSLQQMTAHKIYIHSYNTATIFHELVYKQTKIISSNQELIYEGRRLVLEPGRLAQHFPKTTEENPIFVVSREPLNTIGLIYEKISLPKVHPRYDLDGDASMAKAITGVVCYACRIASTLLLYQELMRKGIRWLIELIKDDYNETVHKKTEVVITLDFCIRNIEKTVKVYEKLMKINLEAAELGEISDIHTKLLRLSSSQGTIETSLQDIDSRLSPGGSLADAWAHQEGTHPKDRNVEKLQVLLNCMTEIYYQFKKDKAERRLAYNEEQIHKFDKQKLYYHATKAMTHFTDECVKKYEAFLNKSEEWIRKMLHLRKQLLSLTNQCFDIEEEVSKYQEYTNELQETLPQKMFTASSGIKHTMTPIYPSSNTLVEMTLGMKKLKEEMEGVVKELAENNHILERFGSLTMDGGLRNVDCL

[11] = target: T2, Serine/threonine-protein kinase TBK1 (Homo sapiens); conditions: at 1 µM
[12] = target: T3, Testis-specific serine/threonine-protein kinase 1 (Homo sapiens) (UniProt Q9BXA7); conditions: at 0.1 µM
T3 sequence (whole entry): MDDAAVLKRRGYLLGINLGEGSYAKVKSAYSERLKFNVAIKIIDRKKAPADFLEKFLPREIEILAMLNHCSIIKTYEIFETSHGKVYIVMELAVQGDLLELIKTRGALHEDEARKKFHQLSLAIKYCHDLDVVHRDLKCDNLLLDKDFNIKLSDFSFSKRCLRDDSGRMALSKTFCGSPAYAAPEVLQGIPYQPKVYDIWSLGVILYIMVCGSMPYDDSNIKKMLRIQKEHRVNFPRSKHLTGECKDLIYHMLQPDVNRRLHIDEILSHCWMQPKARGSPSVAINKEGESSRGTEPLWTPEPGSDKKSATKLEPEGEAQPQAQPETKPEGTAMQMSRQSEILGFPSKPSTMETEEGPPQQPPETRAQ

[13] = target: T3, Testis-specific serine/threonine-protein kinase 1 (Homo sapiens); conditions: at 1 µM
[14] = target: T4, Testis-specific serine/threonine-protein kinase 2 (Homo sapiens) (UniProt Q96PF2); conditions: at 0.1 µM
T4 sequence (whole entry): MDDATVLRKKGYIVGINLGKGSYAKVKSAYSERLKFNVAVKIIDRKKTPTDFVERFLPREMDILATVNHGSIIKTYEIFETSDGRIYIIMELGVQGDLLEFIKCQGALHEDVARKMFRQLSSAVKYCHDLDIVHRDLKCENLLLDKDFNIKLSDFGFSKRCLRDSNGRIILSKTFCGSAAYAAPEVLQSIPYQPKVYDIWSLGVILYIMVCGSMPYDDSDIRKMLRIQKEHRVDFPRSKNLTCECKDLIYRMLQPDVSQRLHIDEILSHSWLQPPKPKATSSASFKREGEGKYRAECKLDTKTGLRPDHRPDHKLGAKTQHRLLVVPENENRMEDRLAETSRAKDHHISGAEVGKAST

[15] = target: T4, Testis-specific serine/threonine-protein kinase 2 (Homo sapiens); conditions: at 1 µM
[16] = target: Casein kinase I isoform alpha (Homo sapiens) (UniProt P48729); conditions: at 0.1 µM
[17] = target: Casein kinase I isoform alpha (Homo sapiens) (UniProt P48729); conditions: at 1 µM
[18] = target: Casein kinase I isoform gamma-1 (Homo sapiens) (UniProt Q9HCP0); conditions: at 0.1 µM
[19] = target: Casein kinase I isoform gamma-1 (Homo sapiens) (UniProt Q9HCP0); conditions: at 1 µM
[20] = target: Casein kinase I isoform gamma-2 (Homo sapiens) (UniProt P78368); conditions: at 0.1 µM;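 further: values are mean inhibition figures reported as part of the GSK PKIS dataset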
Sequence of Casein kinase I isoform gamma-2 (Homo sapiens) (P78368 whole entry, looked up, canonical isoform): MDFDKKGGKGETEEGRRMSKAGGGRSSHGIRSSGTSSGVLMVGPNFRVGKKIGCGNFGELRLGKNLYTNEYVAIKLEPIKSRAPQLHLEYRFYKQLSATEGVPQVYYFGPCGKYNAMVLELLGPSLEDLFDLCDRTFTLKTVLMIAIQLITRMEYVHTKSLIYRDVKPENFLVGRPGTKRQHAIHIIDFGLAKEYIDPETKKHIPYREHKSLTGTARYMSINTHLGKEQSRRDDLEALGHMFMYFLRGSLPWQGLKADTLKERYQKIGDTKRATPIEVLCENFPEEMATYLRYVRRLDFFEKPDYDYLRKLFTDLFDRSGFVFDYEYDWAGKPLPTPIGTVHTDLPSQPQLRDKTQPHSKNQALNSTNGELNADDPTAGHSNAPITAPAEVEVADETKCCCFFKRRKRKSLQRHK

Sequence of Casein kinase I isoform gamma-1 (Homo sapiens) (Q9HCP0 whole entry, looked up, canonical isoform): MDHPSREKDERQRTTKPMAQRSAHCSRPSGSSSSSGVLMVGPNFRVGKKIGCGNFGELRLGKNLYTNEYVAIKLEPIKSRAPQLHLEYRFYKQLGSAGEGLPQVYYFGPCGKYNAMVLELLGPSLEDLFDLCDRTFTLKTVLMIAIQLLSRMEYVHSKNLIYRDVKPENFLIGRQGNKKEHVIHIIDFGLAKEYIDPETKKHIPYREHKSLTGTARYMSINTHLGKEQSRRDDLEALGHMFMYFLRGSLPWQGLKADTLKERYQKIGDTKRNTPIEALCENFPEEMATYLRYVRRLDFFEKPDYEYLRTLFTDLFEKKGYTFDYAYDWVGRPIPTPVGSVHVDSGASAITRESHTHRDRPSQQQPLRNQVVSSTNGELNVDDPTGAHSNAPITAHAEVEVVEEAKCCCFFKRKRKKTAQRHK
Sequence of Serine/threonine-protein kinase SIK2 (Homo sapiens) (Q9H0K1 whole entry, looked up): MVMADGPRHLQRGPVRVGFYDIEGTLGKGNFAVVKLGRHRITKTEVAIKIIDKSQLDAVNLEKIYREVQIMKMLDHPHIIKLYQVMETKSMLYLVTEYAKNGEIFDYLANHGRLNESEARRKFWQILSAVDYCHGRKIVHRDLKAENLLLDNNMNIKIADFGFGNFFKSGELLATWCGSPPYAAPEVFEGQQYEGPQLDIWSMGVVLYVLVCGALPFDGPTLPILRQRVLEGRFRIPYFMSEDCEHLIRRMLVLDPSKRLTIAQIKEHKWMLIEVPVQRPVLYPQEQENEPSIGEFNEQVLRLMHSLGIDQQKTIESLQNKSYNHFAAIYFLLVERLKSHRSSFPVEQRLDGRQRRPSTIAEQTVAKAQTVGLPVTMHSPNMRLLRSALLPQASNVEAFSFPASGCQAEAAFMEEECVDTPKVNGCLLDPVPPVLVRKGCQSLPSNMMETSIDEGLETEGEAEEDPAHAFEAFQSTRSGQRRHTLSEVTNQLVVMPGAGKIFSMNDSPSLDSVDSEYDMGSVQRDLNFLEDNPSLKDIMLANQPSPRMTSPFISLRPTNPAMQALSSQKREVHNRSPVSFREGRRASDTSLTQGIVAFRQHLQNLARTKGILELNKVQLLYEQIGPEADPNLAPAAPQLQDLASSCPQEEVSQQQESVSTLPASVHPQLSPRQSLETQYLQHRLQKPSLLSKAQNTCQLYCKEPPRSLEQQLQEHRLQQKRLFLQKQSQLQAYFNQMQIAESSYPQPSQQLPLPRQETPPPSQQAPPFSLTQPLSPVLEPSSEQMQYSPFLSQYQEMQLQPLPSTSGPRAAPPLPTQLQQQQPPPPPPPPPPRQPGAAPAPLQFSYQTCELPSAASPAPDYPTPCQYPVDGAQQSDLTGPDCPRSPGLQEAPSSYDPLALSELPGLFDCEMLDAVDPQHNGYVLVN
Sequence of Serine/threonine-protein kinase pim-2 (Homo sapiens) (Q9P1W9 whole entry, looked up): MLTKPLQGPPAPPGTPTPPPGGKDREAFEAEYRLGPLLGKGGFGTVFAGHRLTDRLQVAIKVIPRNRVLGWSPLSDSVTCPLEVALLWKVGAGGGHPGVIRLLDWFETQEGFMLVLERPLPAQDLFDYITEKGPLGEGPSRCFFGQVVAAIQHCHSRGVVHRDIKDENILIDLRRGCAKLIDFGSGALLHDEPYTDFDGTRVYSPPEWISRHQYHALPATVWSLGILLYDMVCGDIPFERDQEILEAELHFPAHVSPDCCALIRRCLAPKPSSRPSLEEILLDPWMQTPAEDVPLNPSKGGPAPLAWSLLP
Sequence of Serine/threonine-protein kinase SIK1 (Homo sapiens) (P57059 whole entry): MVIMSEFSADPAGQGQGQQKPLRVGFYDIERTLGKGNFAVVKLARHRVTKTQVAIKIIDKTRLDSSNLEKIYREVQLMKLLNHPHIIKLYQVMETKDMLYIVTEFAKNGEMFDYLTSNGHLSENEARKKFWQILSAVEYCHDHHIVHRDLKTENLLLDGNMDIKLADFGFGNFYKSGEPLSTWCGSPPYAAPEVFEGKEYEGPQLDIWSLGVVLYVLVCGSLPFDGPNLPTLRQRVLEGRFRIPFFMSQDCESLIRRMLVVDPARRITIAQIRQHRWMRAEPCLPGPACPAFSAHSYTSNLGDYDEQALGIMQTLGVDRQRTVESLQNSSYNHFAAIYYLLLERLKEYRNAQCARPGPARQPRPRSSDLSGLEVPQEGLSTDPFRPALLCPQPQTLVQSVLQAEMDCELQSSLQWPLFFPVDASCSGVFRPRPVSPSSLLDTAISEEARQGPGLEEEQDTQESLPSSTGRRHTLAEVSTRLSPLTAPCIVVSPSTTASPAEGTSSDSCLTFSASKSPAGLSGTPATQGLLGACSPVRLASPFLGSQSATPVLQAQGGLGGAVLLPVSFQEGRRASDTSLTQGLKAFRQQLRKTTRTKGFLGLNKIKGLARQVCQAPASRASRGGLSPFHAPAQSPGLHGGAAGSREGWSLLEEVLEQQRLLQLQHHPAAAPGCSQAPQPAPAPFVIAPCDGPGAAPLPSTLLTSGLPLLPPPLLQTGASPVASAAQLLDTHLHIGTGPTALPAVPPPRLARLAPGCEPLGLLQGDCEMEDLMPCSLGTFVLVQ
Sequence of Casein kinase I isoform alpha (Homo sapiens) (P48729 2-337 limits assumed): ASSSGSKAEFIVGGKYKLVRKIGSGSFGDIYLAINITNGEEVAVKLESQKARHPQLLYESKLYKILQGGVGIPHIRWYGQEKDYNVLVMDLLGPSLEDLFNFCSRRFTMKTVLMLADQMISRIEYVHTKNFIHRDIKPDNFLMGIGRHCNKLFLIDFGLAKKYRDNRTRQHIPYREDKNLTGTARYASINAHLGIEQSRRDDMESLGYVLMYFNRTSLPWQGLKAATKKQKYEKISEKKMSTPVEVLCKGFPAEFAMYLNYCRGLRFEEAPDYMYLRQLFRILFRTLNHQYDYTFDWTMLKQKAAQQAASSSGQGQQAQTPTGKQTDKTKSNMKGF

SMILES | inhibition [1] [%] | inhibition [2] [%] | inhibition [3] [%] | inhibition [4] [%] | inhibition [5] [%] | inhibition [6] [%] | inhibition [7] [%] | inhibition [8] [%] | inhibition [9] [%] | inhibition [10] [%] | inhibition [11] [%] | inhibition [12] [%] | inhibition [13] [%] | inhibition [14] [%] | inhibition [15] [%] | inhibition [16] [%] | inhibition [17] [%] | inhibition [18] [%] | inhibition [19] [%] | inhibition [20] [%]
CN(C)CCCNc1nccc(-c2c(-c3ccc(F)cc3)nn3cc(C(F)(F)F)ccc23)n1 | -3.32 | -0.45 | -0.57 | 0.44 | -0.97 | 3.07 | 7.21 | -1 | 6.81 | 0.75 | 4.86 | 1.45 | -1.19 | 0.61 | -2.11 | 1.35 | 14.8 | -2.45 | -1.14 | -3.5
CN(C)c1ccc2c(c1)/C(=C/Nc1ccc(S(N)(=O)=O)cc1)C(=O)N2 | 1.18 | 0.39 | 0.56 | 0.23 | 0.46 | 3.94 | 14.7 | 5.24 | 18.2 | 6.65 | 49.7 | 2.84 | 9.92 | 0.44 | 1.25 | 1.06 | 2.88 | 1.12 | 1.57 | 1.13
Fc1ccc(-c2ncn(C3CCNCC3)c2-c2ccnc(Oc3ccc4c(c3)OCO4)n2)cc1 | 0.71 | 0.14 | 1.3 | 2.12 | 2.05 | 5.99 | 6.9 | 2.25 | 18.5 | 2.29 | 4.07 | 4.2 | 4.17 | 2.83 | 4.26 | 6.52 | 31 | 5.84 | 13.1 | 4.86
C[C@@H](Oc1cc(-n2cnc3ccc(OC4CCN(C)CC4)cc32)sc1C(N)=O)c1ccccc1Cl | -3.56 | 8.14 | 45 | 1.31 | 1.54 | 3.1 | 19.3 | 6.72 | 14 | 4.61 | 4.33 | 4.11 | 10.3 | 2.61 | 1.72 | 4.09 | 6.16 | 0.61 | -0.21 | 0.26
Cc1ccc(NC(=O)c2ccoc2)cc1-c1ccc(C(=O)NCC2CC2)cc1 | 0.6 | 0.71 | -0.9 | 0.96 | 0.83 | 2.51 | 0.11 | 5.39 | 5.33 | 0.28 | 0.72 | 1.46 | 3.27 | 0.85 | 1.22 | 1.36 | 1.47 | 2.78 | 3.5 | 2.62
O=C(NCC1CC1)c1ccc(-c2cccc(C(=O)NC3CC3)c2)cc1 | 0.96 | -0.84 | -3.1 | 0.6 | -0.88 | 0.25 | 4.41 | -1.64 | -0.16 | 2.28 | 0.69 | 2.17 | -0.94 | 0.33 | -1.83 | 2.21 | 3.38 | 2.43 | 3.84 | 1.59
C[C@@H](Oc1cc(-n2cnc3ccc(OCC4CCN(C)CC4)cc32)sc1C(N)=O)c1ccccc1Cl | 2.74 | 11.4 | 52.7 | 1.77 | 2.11 | 11.5 | 42 | 7.32 | 22 | 4.93 | 6.08 | 6.84 | 13.6 | 3.55 | 3.8 | 5.44 | 6.37 | 5.29 | 8.54 | 5.69
CCc1nccc2c1nc(-c1nonc1N)n2CC | 1.27 | -0.38 | -2.26 | -0.45 | -1.56 | 0.62 | 4.31 | -4.39 | 6.79 | 1.12 | 6.1 | 0.58 | 0.27 | -0.65 | -0.91 | 3.39 | 3.67 | 0.76 | 2.98 | 0.48
COc1cc2ncn(-c3cc(OCCc4ccccc4)c(C(N)=O)s3)c2cc1OC | 0.47 | -1.48 | -2.48 | 0.21 | -0.58 | 3.59 | 9.48 | 1.23 | 3.75 | 0.96 | 22.3 | 1.85 | 2.26 | -0.18 | -0.8 | 2.37 | 3.77 | 3.01 | 5.65 | 2.92
CS(=O)(=O)CCNCc1ccc(-c2ccc3ncnc(Nc4ccc(OCc5ccccc5)c(Br)c4)c3c2)o1 | -3.1 | -0.66 | -0.32 | 1.32 | 2.06 | 2.19 | 8.17 | 4.6 | 4.18 | 1.02 | 1.05 | 2.71 | 2.53 | 1.22 | 1 | 1.67 | 0.68 | 0.63 | -0.07 | -0.49
Fc1ccc(-c2c(-c3ccncc3)nc3n2CCS3)cc1 | -3.85 | 0.35 | 0.43 | 1.37 | 1.61 | 5 | 7.55 | 5.11 | 5.89 | 0.11 | 2.15 | 2.46 | 2.91 | 1.87 | 2.38 | 2.51 | 4.21 | -1.2 | -0.38 | -1.41
COc1ccc2ncn(-c3cc(O[C@H](C)c4ccccc4Cl)c(C(N)=O)s3)c2c1 | -2.83 | 0.05 | 4.48 | 1.58 | 1.26 | 4.44 | 11.2 | 2.04 | 0.17 | 2.41 | 3.86 | 2.29 | 2.54 | 0.96 | 1.28 | 2.14 | 2.16 | 0.39 | -0.54 | -0.05
